# Laboratory results: article PMC13494018
# Values without a mark were called inactive. No rule for the calls is given here.
# Biological target: CD276, Q5ZPR3
# Sequence (Q5ZPR3 whole entry): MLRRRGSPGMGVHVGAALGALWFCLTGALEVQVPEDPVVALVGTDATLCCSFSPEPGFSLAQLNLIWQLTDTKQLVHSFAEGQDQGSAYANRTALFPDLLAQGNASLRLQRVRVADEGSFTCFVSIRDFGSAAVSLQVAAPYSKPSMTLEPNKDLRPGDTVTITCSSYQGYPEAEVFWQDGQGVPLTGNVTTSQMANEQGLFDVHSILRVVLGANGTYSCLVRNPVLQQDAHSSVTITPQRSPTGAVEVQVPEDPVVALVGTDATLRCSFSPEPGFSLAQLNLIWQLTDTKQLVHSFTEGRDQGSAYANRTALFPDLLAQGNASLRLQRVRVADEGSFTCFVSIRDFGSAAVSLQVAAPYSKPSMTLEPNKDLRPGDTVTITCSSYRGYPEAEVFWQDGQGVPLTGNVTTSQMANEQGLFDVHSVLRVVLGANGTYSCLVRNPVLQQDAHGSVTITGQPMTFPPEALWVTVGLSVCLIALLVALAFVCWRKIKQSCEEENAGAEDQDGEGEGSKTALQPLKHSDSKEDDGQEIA
row,Binder,binding in a display sort
1,d1r8_design_ppi_467_dldesign_0_cycle1_af2pred (protein) AEAEAAVASLVEFVKAILDAAATQDPRLAPAAEEALALMEAGDFDEAARLFLAAGAAAGPAAAALARAAANAMRLAAEAAAAI,not found
2,d1r8_design_ppi_23_dldesign_0_cycle0_af2pred (protein) MEELAEEYIEEARRYAEEAERLAEQAGEAARPLARAARRALELAEENREDLELVKGQAEAARVFLEAARSRLEQLA,not found
3,d1r8_design_ppi_566_dldesign_0_cycle1_af2pred (protein) MTPEEAREMGERIREAAKRSVEEAVKAIEEAKEKLSPELKPLADRAIELAKRSPEAGANLATTALHIEALS,not found
4,d1r7_design_ppi_941_dldesign_0_cycle0_af2pred (protein) AAAAAEAAEYLGKAVEYHKELEEAARRAIEKFGPEVEEEMEELLREAREALAKASQAAIAGDAEKTKEEMEKIKKIRERAKELLEK,not found
5,d1r8_design_ppi_364_dldesign_0_cycle0_af2pred (protein) DLERAAEEAERLAEETLARAAAGEITLEELAEAHRRIGELIERVAASGELAERVARRASRLMNQALTALA,not found
6,d1r8_design_ppi_87_dldesign_0_cycle1_af2pred (protein) NPLLEEARRAIEEAAKLVKTGTPEEAREALKRAAHELLRLAARSTDQAVAQKLITAAELVAKAAELVLTNPEEALKLVEEAL,not found
7,d1r8_design_ppi_543_dldesign_0_cycle0_af2pred (protein) AAAQTAHAQAVLDTLIALALRKAAEDPAAARAALESAKLVAEGVKATGDAATGAAAQAKVDAAGAEVAAAAA,not found
8,d1r8_design_ppi_588_dldesign_0_cycle1_af2pred (protein) AAEDKALAAAMAAEAEKVIAEAAKQTPAEANKLAATFAEKAFALAKEHPGAAAALNAAAFKVLTGAMKAIQAQSA,not found
9,d1r8_design_ppi_393_dldesign_0_cycle1_af2pred (protein) EREELAERLEKAARLLEEGAASDSPGLLAARAWAAANVAPPEWAARLREVSRAALANVEEGRKLAKELAEELRKEAERLRKEL,not found
10,d1r8_design_ppi_140_dldesign_0_cycle0_af2pred (protein) DVAAMKKEVEELKKKVEEVAKKAAESPEAQPYVNQAKGNAKSAELAAEGGDVALAKRFLKLAEEAMKKAEALI,not found
11,d1r7_design_ppi_937_dldesign_0_cycle1_af2pred (protein) GAAAEAAEREAKAALLKEVGAAAARMAPENPRLAAAGALGAARGLAALGYAEEGKAVLEETAAALPDPEEAARLRAAAAAL,binds (active)
12,d1r7_design_ppi_941_dldesign_0_cycle1_af2pred (protein) AADRAAAAAALGAAVEAYSELVKLAKEAIEKHGPKVAPEMEKLIAEAQKALAAAAKAAIAGDAKAAKAAAEKIKKLKEEAKKLLEE,not found
13,d1r8_design_ppi_296_dldesign_0_cycle1_af2pred (protein) SAAAKAAAEAAKQRVDGLAQMAIASPALLPHMEAMAKRAAAAVAALDPALGAEVEKYAKEQMAKAKAAVAAAAAAA,not found
14,d1r8_design_ppi_373_dldesign_0_cycle1_af2pred (protein) SEELIKNLLLAASKALAGVESAPEAIKAAEEAAKDPRLKEDAEKAKKLIKAAIKATPEEAAKLLKKAAKLLNDALRKYTS,not found
15,d1r8_design_ppi_150_dldesign_0_cycle1_af2pred (protein) SQAALVAAKGALALAKGIKAHVESNPNLPLEELEKLKEQLKTAEEMAKAAEKEAKKAGDKEVLEAAKKALEAIKEAKKALEEAIKKAK,not found
16,d1r8_design_ppi_233_dldesign_0_cycle0_af2pred (protein) DDLEEARELLEEARRLGEQALALVAQNPAARAEGGALMLELLKLQAEARRRAAEYEADPEKAEAAEAYREAAELASQLVRQISQAAV,not found
17,d1r8_design_ppi_139_dldesign_0_cycle1_af2pred (protein) AMSVGELMEVAKAEGAAVNAAAAALAAKDPAKAAALLDAYRAKVNAIIAEMSRTAIASGDFEAAAAAAAAKIKAAAKETLAALKAIA,not found
18,d1r8_design_ppi_401_dldesign_0_cycle1_af2pred (protein) MEKVEKAKKGLEQATELAKAMVPEKAEEFEKIRKEGVEEAKKAAGDPEKAAEILAKARNEILRNGIKAAMAAAKAAA,binds (active)
19,d1r8_design_ppi_443_dldesign_0_cycle0_af2pred (protein) SAAAALLARTAAAIVAQTRALVGDAKAAEAQALADAAVAAAKAGDYAKAGALLTELLKLAAEARREKAAAEAAAAA,not found

row,Binder,binding in a display sort
1,d1r8_design_ppi_233_dldesign_0_cycle1_af2pred (protein) GALEEAKEKKKEAEEIGKQALALAAQNPASRAQAGALQVELLKLSAEARRKAEEYKADPETREAAKAYEEAAKLASQKIVEVSQALV,not found
2,d1r8_design_ppi_314_dldesign_0_cycle1_af2pred (protein) ALEEAKKAAEEAKAAAAEARAYFDAAGLTGAGNGFYNNTKKRAEELLKEAEEGSEEEAKKARKELERLKETAEKMLEVAKGVYAAAQA,not found
3,d1r8_design_ppi_80_dldesign_0_cycle0_af2pred (protein) AAAEAAAALAAARAALAAVRETLARAERGEATREEAGAAINAGMRTIAALNAVAARIPAAKAEFDALAGEILDAIRALAAAVR,not found
4,d1r8_design_ppi_373_dldesign_0_cycle0_af2pred (protein) DQETTGNLVLAAAKANAGVEEADKAIEAAEKAAKDPKLKEKAEEAKKLIEEAKKATPEEAKKLLKEAAKLVNEALRAYSA,not found
5,d1r8_design_ppi_356_dldesign_0_cycle1_af2pred (protein) VLEAVSAALSLAEEAAELDPRAGHALLTYANAVWNPATLEKGRKTAREKAKEFKKRAEEEDGERARKAAELLEKAIEEAEKLLKEA,not found
6,d1r8_design_ppi_185_dldesign_0_cycle1_af2pred (protein) AAQAKALAAEADKLTEKARKLAKEGGDKEEVSKLLAEAAEKYAAAAEADPSTAFEYNARANLARFASQQNLEQAAKVAEAI,not found
7,d1r8_design_ppi_321_dldesign_0_cycle0_af2pred (protein) SAEENKKRLIAAAEAAFKNFSAEAERLEAEGKKEEAAKVYEQLAELLEQMRESAKATAGEEGAKEIEKLLEEAKKKLEEVK,not found
8,d1r8_design_ppi_443_dldesign_0_cycle1_af2pred (protein) SPAAALLARTAAAIAAQTVREVGPARAAELQALADAATAAAEAGDFTTAGELLEELLRLAAEARAEKAAAERAAAA,not found
9,d1r7_design_ppi_889_dldesign_0_cycle1_af2pred (protein) SEELDRAGAQTLAEIVGKQAKKVAKAAKELSKEKGGELTPLAEKAEEAAKKAIKLAEEGASAEEIYKAAQEAQDLRLKAKAALKAAKA,not found
10,d1r8_design_ppi_587_dldesign_0_cycle0_af2pred (protein) SEYRREAEELRERVERIEKRMREAKTAEEAREVLREAQRVAAEAARLAVQAAADGADQEVLDEINEVLSRALEVAREASRKARELE,not found
11,d1r8_design_ppi_218_dldesign_0_cycle1_af2pred (protein) PTPEELAAAYREVRELAERAVAGTPEEAKRYAERIAELVARAEERFGPGAGVLLRNVALAVARANPVAYEYVRAAL,not found
12,d1r8_design_ppi_128_dldesign_0_cycle0_af2pred (protein) EEEVKKAKEEAEKAIEEARETERRYFAEAGRNPANALAYLQAGLEELEKIAKELERKGEEEGGEAGKVYKEAAREIKERRERIAAALS,not found
13,d1r8_design_ppi_364_dldesign_0_cycle1_af2pred (protein) ALEEAAREARELADETLAAAKAGTINLEELAARFNEAGRLIREVEALGELAEEVGRYVSRKFNEALTALL,not found
14,d1r8_design_ppi_534_dldesign_0_cycle1_af2pred (protein) AAALAAEAAALAQEALANIAEADALAKKADPEIGKIYEEAARHFMRGVSLAQRGDLERAKKEIEEGKKLFEKAKELEKKKKEKE,not found
15,d1r8_design_ppi_454_dldesign_0_cycle1_af2pred (protein) AAEAQARAEKAEKLMREAVELVKADPTPEAVKEAEKLIAEAAKLATGSAEKHAAANAARALRTRGPEAAEVQAKLFVEMIKT,not found
16,d1r7_design_ppi_869_dldesign_0_cycle0_af2pred (protein) GIGDELAKGEEYYRKSIELAKEGNKEEAKKYLEEAEAHYAAAAAAAEAQGNTALAAALRARAKARKEEAEKLIK,not found
17,d1r7_design_ppi_871_dldesign_0_cycle1_af2pred (protein) AAAAQTALRTAAAMYRSAAEMFEAGKTEDGLAAAKVAADVAANVPANKEFAAKTLKEITEAAKKDPAEAAKIAREAADYLDAQAAA,not found
18,d1r7_design_ppi_873_dldesign_0_cycle1_af2pred (protein) SESIENQKKASEAMSEAIEAMAKAGFPISERNEVGKLGIEAMRLFQKSPEDPAALEEGKKKLAEVEKRLKEAKAA,not found
19,d1r8_design_ppi_82_dldesign_0_cycle1_af2pred (protein) AAAAAKTAAKNVLKAVENFSKNAAAAGKASTPEEAARKLAEIEKFGEAGIAVAAADPEIAKKVKEVVDKAIAELKKAAA,not found
